Experimental data reported in PubChem BioAssay (NCATS).
Inconclusive results are not listed. Where a call stands in place of a potency, no number is given. Active and inactive are the calls of the source. Calls follow the shape of the dose curve; as a rule, active = well fitted inhibition curve with a large enough effect; inconclusive = small, poorly fitted or top-dose-only effect; inactive = flat fitted curve, though single readings scatter.

Test system: AS120
Test: qHTS profiling for inhibitors of Plasmodium falciparum proliferation (AID 504749); also: nearly all actives have a fitted effect of over 60% in size
Conditions: P. falciparum in erythrocytes, SYBR Green DNA, 72 h; series mostly up to 28.7 µM
Method in brief: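 In a 72 h erythrocytic culture (37 C, humidified, 5% CO2) at 2.5% hematocrit and 0.3% starting parasitemia, compounds were tested; SYBR Green I in detergent lysis buffer stained parasite DNA overnight.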

SMILES | Potency
O=C(O)Cc1ccc(CCNS(=O)(=O)c2ccc(Cl)cc2)cc1 | inactive
NS(=O)(=O)c1ccc(NC(=O)CCC(=O)O)cc1 | inactive
C=CCSCC1Nc2cc(Cl)c(S(N)(=O)=O)cc2S(=O)(=O)N1 (stereo not given) | inactive
Cc1cccc(C)c1NC(=O)CC12CCCN1CCC2 | inactive
CC(=O)Nc1cccc(O)c1 | inactive
CNCc1ccccc1 | inactive
COc1ccc(C(=O)NCc2ccc(OCCN(C)C)cc2)cc1OC | inactive
C=CCNC(N)=S | inactive
NS(=O)(=O)c1cc(-c2nn[nH]n2)c(NCc2cccs2)cc1Cl | inactive
CCOc1ccc(C(=O)OCCN(CC)CC)cc1 | inactive
Cc1c(N(C)C)c(=O)n(-c2ccccc2)n1C | inactive
CCc1cccc(CC)c1NC(=O)CN(CC(=O)O)CC(=O)O | inactive
COC(=O)c1cccnc1 | inactive
Cc1ccc(S(=O)(=O)NC(=O)NC2CCCCCCC2)cc1 | inactive
CCCCCCCCCCCCCCCCC(C(=O)O)C(O)(CC(=O)O)C(=O)O (stereo not given) | inactive
Cn1c(=O)c2c(ncn2CCO)n(C)c1=O | inactive
CCCC(O)C(CC)CO (stereo not given) | inactive
CCCCCC(N)=O | inactive

SMILES | Potency
O=C(O)c1ccc[n+]([O-])c1 | inactive
CC(CSC(=O)c1ccccc1)C(=O)N1C[C@@H](Sc2ccccc2)C[C@H]1C(=O)O (stereo not given in full) | inactive
CCOc1cc(NC(C)=O)ccc1C(=O)OC | inactive
C[C@@H](N)C(=O)O | inactive
NS(=O)(=O)c1cc2c(cc1C(F)(F)F)NCNS2(=O)=O | inactive
NC(=O)NS(=O)(=O)c1ccc(N)cc1 | inactive
O=C(O)c1ccccc1C(=O)Nc1ccc(S(=O)(=O)Nc2nccs2)cc1 | inactive
CC(=O)NS(=O)(=O)c1ccc(N)cc1 | inactive
O=C(O)Cn1c(C(=O)Nc2nc(-c3ccccc3Cl)cs2)cc2ccccc21 | inactive
CC(O)CCCCn1c(=O)c2c(ncn2C)n(C)c1=O (stereo not given) | inactive
CCCCCCCCCCCCCCCCN | inactive
CN1CCCN=C1COC(=O)C(O)(c1ccccc1)C1CCCCC1 (stereo not given) | inactive
NS(=O)(=O)c1ccc(C(=O)O)cc1 | inactive
Cn1c([N+](=O)[O-])cnc1COC(N)=O | inactive
O=C(O)c1ccccc1OP(=O)(O)O | inactive
c1ccc2[nH]ccc2c1 | inactive
O=C(OOC(=O)c1ccccc1)c1ccccc1 | inactive
